# Screening results as filed in PubChem BioAssay.
# Cycloheximide cs: Cycloheximide Counterscreen for Small Molecule Inhibitors of Shiga Toxin; cell reporter, cycloheximide protein synthesis inhibition counterscreen; max response, %; 12% of 300,000 active; AID 2314, 2010; in the data active = max response mostly above about 13%, no sharp cut-off; inactive = mostly below about 14%; also: read at 38.3 µM for the half of the compounds with a filed dose; 0% is about no effect
# FMDV antiviral: High Throughput Screening for Foot and Mouth Disease Virus Antivirals; FMDV antiviral cell-based qHTS; 1.2% of 410,000 active; AID 1159524, 2015; Potency, µM (titrated, usually from 57.9 µM), without a hit: at the highest dose activity change, negative = inhibition, actives largely listed as inhibitors; calls by dose curve; tested in HEK293T cells; also: read-out not given here; potency is read from the fitted curve at half-maximal effect; % is scaled to controls: 0 for no effect and ±100 for the full control effect; nearly all actives have a fitted effect of over 45% in size
# Shiga inhibitor: A qHTS for Small Molecule Inhibitors of Shiga Toxin | AID 2315, 2010 | inhibition, % at 38.7 µM | Vero cells, Shiga toxin protein synthesis inhibition reporter | 9.2% of 290,000 active; in the data active = inhibition mostly above about 28%, no sharp cut-off; inactive = mostly below about 43%; also: 0% is about no effect
# Sm TGR block: qHTS Assay for the Inhibitors of Schistosoma Mansoni Peroxiredoxins; 3% of 360,000 active; Potency, µM (top dose mostly 114 µM), without a hit: at the highest dose activity change, negative = inhibition, usual class: inhibitors; purified TGR, DTNB reduction, TNB absorbance 405 nm; Schistosoma mansoni thioredoxin glutathione reductase (TGR), Q962Y6; active = well fitted inhibition curve with a large enough effect; inconclusive = small, poorly fitted or top-dose-only effect; inactive = no such curve, though single readings can be large or run the other way; also: potency is read from the fitted curve at half-maximal effect; % is scaled to controls: 0 for no effect and ±100 for the full control effect; nearly all actives have a fitted effect of over 60% in size
#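 Kinetic colorimetric format: TGR-catalysed, NADPH-driven DTNB reduction monitored via TNB absorbance. Enzyme dispensed at 20 nM; compound exposure 15 min at room temperature before reaction start.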
# An asterisk follows results filed as active; ? = inconclusive; . = not tested or not shown; [ ] = remark or other dose. An excerpt weighted towards active compounds, which were near 12% of everything screened.
SMILES,Cycloheximide cs,FMDV antiviral,Shiga inhibitor,Sm TGR block
C=CCn1c(SCc2ccc3c(c2)OCO3)nc2scc(-c3ccco3)c2c1=O,-0.1,?,-11.8,?
CN1/C(=C\C(=O)CN2C(=O)NC3(CCCCCC3)C2=O)C(C)(C)c2ccccc21,-4.4,20µM*,-11.1,?
Cc1ccc(C(=O)Oc2cccc(-n3cnnn3)c2)cc1,40.0*,16.6%,57.2*,9.4%[57.1 µM]
Cc1cc(C)nc(NC(=O)/C=C/c2ccc3c(c2)OCO3)c1,52.0*,5.3%,66.2*,-1.3%
CCOC(=O)c1cc(C)n(CCCN2CCOCC2)c1C,1.5,13.0%,-8.1,2.3%
COC(=O)c1c(-c2cccs2)csc1NC(=O)c1cc(OC)c(OC)c(OC)c1,.,-20.9%,.,0.2%
C=CCn1c(O)c(CN2CCCCC2)c(C)c(C#N)c1=O,8.7,8.0%,17.0,12.6µM*
CC(C)N1CCC(=NNc2ccc(S(=O)(=O)N3CCOCC3)cc2[N+](=O)[O-])CC1,2.3,-6.5%,10.0,35.5µM*
Cc1cnc(CNc2ncnc3ccc(-c4ccc(N(C)C)cc4)cc23)cn1,.,-6.9%,.,.
Cc1cc(C)cc(C(=O)NCC(=O)OCc2nc(N)nc(Nc3ccccc3C)n2)c1,.,-2.3%,.,2.0%
CC1CCN(C(=O)CNC(=O)c2ccc(Cl)cc2Cl)CC1,27.2*,60.0%,49.7*,6.4%
CN(Cc1ccco1)c1ccnc(-c2cccc(C#N)c2)n1,.,24.1%,.,.
C(=NN1CCCCCC1)c1ccc2ccccc2n1,.,100µM*,.,.
CCCN1C(=O)C(NC(=O)c2ccccc2OC)(C(F)(F)F)C(C(=O)OC)=C1C (configuration not stated),.,-17.0%,.,9.0%
Cc1ccc(-c2cn(-c3ccc(Cl)cc3)c(S(=O)(=O)CC(=O)Nc3ccccc3)n2)cc1,.,24.8%,.,4.6%
COc1ccc(/C=C/C(=O)NCCSCc2ccco2)cc1,17.4*,22.6%,35.6,?
NC(=Nc1ccccc1)Nc1ccccc1,-2.2,-4.7%,-11.0,-0.8%
O=C(CSc1ccccc1)Nc1ccc(-c2nc3ccccc3[nH]2)cc1,11.8,21.2%,6.2,-4.3%
CCOC(=O)C1(C)/C(=N/Nc2ccc(Cl)cc2)C(=O)C(=O)N1c1ccccc1 (configuration not stated),-2.7,-0.1%,0.9,50.1µM*
COc1cc(NC(=O)c2ccccc2-n2cnnn2)cc(OC)c1,.,-7.8%,.,-2.1%
C/C(=N\NC(=S)NC(C)C)c1ccccc1,5.2,1.0%,11.6,0.398µM*
CC(C)Sc1oc(-c2ccco2)nc1S(=O)(=O)c1ccc(F)cc1,1.1,8.4%,22.2,17.8µM*
CCc1nnc(SCC(=O)Nc2cc(Cl)c(OC)cc2OC)c2cc3oc(C)cc3n12,.,-18.7%,.,2.1%
O=c1cc(-c2ccccc2)oc2cc(O)ccc12,50.6*,44.6%,76.7*,.
COc1ccc(-c2cc(C)nc3c(-c4ccc(OC)c(OC)c4)c(C)nn23)cc1,.,-21.8%,.,2.6%
SMILES,Cycloheximide cs,FMDV antiviral,Shiga inhibitor,Sm TGR block
COc1ccc(C(=O)OC2=C(C(=O)c3ccccc3)N(C)S(=O)(=O)c3ccccc32)cc1OC,.,-21.1%,.,0.1%
O=c1c(=O)n(-c2ccccc2)ccn1Cc1cccc(C(F)(F)F)c1,.,-0.8%,.,6.4%
Cc1nc(NC(=O)CSc2ccccc2N)sc1C,25.1*,.,13.8,2.2%
CCc1nnc2c3ccccc3nc(Nc3ccc(C(C)=O)cc3)n12,.,-6.5%,.,-6.6%
COC(=O)CSc1nc2ccccn2c(=O)c1C=O,17.5*,18.1%,45.9*,-2.2%
CSc1cccc(NC(=O)c2ccc3c(c2)CCCN3S(C)(=O)=O)c1,.,?,.,-0.1%
Cc1nc2ccc(NC(=O)c3ccc4ccccc4n3)cc2s1,27.5*,8.6%,101.6*,9.5%
CCn1c(CNC(=O)c2ccccc2F)cc2cc(C)ccc21,14.5*,32.3%,13.5,-2.8%
CCC1(c2ccc(Cl)cc2)NC(=S)N(c2ccc(C)c(C)c2)N1 (configuration not stated),-3.1,7.0%,10.9,-26.6%
CCc1ccc(-c2nn(CC(=O)NCc3ccccc3)c3c2cnc2ccc(C)cc23)cc1,.,3.9%,.,-2.3%
CCCCOC(=O)c1cc(=O)[nH]c2ccc(C)cc12,5.1,-1.1%,0.8,.
